Inconclusive results are not listed. Where a call stands in place of a potency, no number is given. The source made the active and inactive calls. Unless noted, calls follow the shape of the full dose curve.
Assay: qHTS assay for small molecule disruptors of the mitochondrial membrane potential - cell viability (AID 720634);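 also: human HepG2 liver cancer cells; nearly all actives have a fitted effect of over 20% in size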
Settings: HepG2 viability, ATP luminescence (CellTiter-Glo), 1 h; series mostly up to 83.2 µM
Summary of the method: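 ATP-based luminescent viability readout (CellTiter-Glo, 30 min, room temperature) in HepG2 cells multiplexed with the m-MPI membrane potential dye; compound exposure lasted 1 hr at 37 C.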

Q: With NCCCN1CCN(CCCN)CC1 as the compound, how does the Potency read?
A: inactive

Q: Which Potency does the source give for CCCOCCC here?
A: inactive

Q: With CCCCNC(=S)NCCCC as the compound, how does the Potency read?
A: inactive

Q: With OCCN(CCO)CCN(CCO)CCO as the compound, how does the Potency read?
A: inactive

Q: For CC(C)C1=CC2=CC[C@@H]3[C@](C)(CCC[C@@]3(C)C(=O)O)[C@H]2CC1, which Potency is on record?
A: inactive

Q: Which Potency does the source give for NC/C=C/C(=O)O here?
A: inactive

Q: With COc1ccccc1N1CCN(CCCNc2cc(=O)n(C)c(=O)n2C)CC1 as the compound, how does the Potency read?
A: inactive

Q: Which Potency does the source give for CCN1CC(CCN2CCOCC2)C(c2ccccc2)(c2ccccc2)C1=O (stereo not given) here?
A: inactive

Q: With C[C@@H]1CN(c2c(F)c(N)c3c(=O)c(C(=O)O)cn(C4CC4)c3c2F)C[C@H](C)N1 as the compound, how does the Potency read?
A: inactive

Q: For CCOC(=O)c1ccccc1O, which Potency is on record?
A: inactive

Q: With CC(=O)N[C@@H](CC(C)C)C(=O)O as the compound, how does the Potency read?
A: inactive

Q: For CC(C)CC(=O)OCc1ccccc1, which Potency is on record?
A: inactive

Q: Which Potency does the source give for CC/C=C\CCOC(=O)CCCCC here?
A: inactive

Q: With Cc1ccc(C=O)s1 as the compound, how does the Potency read?
A: inactive

Q: For FC(F)(F)C(Cl)(Cl)Cl, which Potency is on record?
A: inactive

Q: Which Potency does the source give for CN(C)Cc1ccccc1 here?
A: inactive

Q: For CC(C)c1ccccc1, which Potency is on record?
A: inactive

Q: With O=Cc1ccc(F)c(Br)c1 as the compound, how does the Potency read?
A: inactive

Q: With CCOC(=O)C(Br)c1ccccc1 (stereo not given) as the compound, how does the Potency read?
A: inactive

Q: With CCCC1CCC(=O)O1 (stereo not given) as the compound, how does the Potency read?
A: inactive

Q: With CN1CCN(c2c(F)cc3c(=O)c(C(=O)O)cn4c3c2SCC4)CC1 as the compound, how does the Potency read?
A: inactive

Q: With O=c1[nH]cnc2c1ncn2[C@@H]1O[C@H](CO)[C@@H](O)[C@H]1O as the compound, how does the Potency read?
A: inactive

Q: With CCOC(=O)[C@H](CCc1ccccc1)N[C@@H](C)C(=O)N1Cc2cc(OC)c(OC)cc2C[C@H]1C(=O)O as the compound, how does the Potency read?
A: inactive

Q: With CC(C)C(=O)OC/C=C/c1ccccc1 as the compound, how does the Potency read?
A: inactive

Q: With COc1nc(C)nc(NC(=O)NS(=O)(=O)c2ccccc2OCCCl)n1 as the compound, how does the Potency read?
A: inactive

Q: Which Potency does the source give for FC(F)(F)c1ccccc1 here?
A: inactive

Q: Which Potency does the source give for Cc1c(C(=O)NCCO)[n+](=O)c2ccccc2n1[O-] here?
A: inactive

Q: With CCCCc1ccc2nc(NC(=O)OC)[nH]c2c1 as the compound, how does the Potency read?
A: inactive

Q: For NC(=O)Cc1cccc(C(=O)c2ccccc2)c1N, which Potency is on record?
A: inactive

Q: Which Potency does the source give for Nc1cccc(S(=O)(=O)O)c1 here?
A: inactive

Q: Which Potency does the source give for COC(=O)c1ccc(OC)cc1 here?
A: inactive

Q: With COc1cc(C)ccc1C(C)C as the compound, how does the Potency read?
A: inactive

Q: With C=Cc1ccccc1 as the compound, how does the Potency read?
A: inactive

Q: For Cc1cc(S(=O)(=O)O)c(N)cc1Cl, which Potency is on record?
A: inactive

Q: Which Potency does the source give for O=C(O)c1cccc(Cl)c1Cl here?
A: inactive

Assay: qHTS assay for small molecule disruptors of the mitochondrial membrane potential (AID 720635; active = well fitted inhibition curve with a large enough effect in the signal ratio in the repeat runs; the % refers to the signal ratio; also: potency is read from the fitted curve at half-maximal effect)
Settings: HepG2 mitochondrial membrane potential, Mito-MPS dye ratio; series mostly up to 83.2 µM
Summary of the method: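 HepG2 cells (2,000/well) attached overnight at 37C, then took compound for 1 hr at 37C, 5% CO2. Mito-MPS dye was added for 30 min; fluorescence was read at 490/535 nm (monomers) and 540/590 nm (aggregates).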

Q: With NCCCN1CCN(CCCN)CC1 as the compound, how does the Potency read?
A: inactive

Q: For CCCOCCC, which Potency is on record?
A: inactive

Q: With CCCCNC(=S)NCCCC as the compound, how does the Potency read?
A: inactive

Q: Which Potency does the source give for OCCN(CCO)CCN(CCO)CCO here?
A: inactive

Q: With CC(C)C1=CC2=CC[C@@H]3[C@](C)(CCC[C@@]3(C)C(=O)O)[C@H]2CC1 as the compound, how does the Potency read?
A: inactive

Q: For NC/C=C/C(=O)O, which Potency is on record?
A: inactive

Q: For COc1ccccc1N1CCN(CCCNc2cc(=O)n(C)c(=O)n2C)CC1, which Potency is on record?
A: inactive

Q: With CCN1CC(CCN2CCOCC2)C(c2ccccc2)(c2ccccc2)C1=O (stereo not given) as the compound, how does the Potency read?
A: inactive

Q: With C[C@@H]1CN(c2c(F)c(N)c3c(=O)c(C(=O)O)cn(C4CC4)c3c2F)C[C@H](C)N1 as the compound, how does the Potency read?
A: inactive

Q: For CCOC(=O)c1ccccc1O, which Potency is on record?
A: inactive

Q: Which Potency does the source give for CC(=O)N[C@@H](CC(C)C)C(=O)O here?
A: inactive

Q: With CC(C)CC(=O)OCc1ccccc1 as the compound, how does the Potency read?
A: inactive

Q: For CC/C=C\CCOC(=O)CCCCC, which Potency is on record?
A: inactive

Q: With Cc1ccc(C=O)s1 as the compound, how does the Potency read?
A: inactive

Q: With FC(F)(F)C(Cl)(Cl)Cl as the compound, how does the Potency read?
A: inactive

Q: With CN(C)Cc1ccccc1 as the compound, how does the Potency read?
A: inactive

Q: Which Potency does the source give for CC(C)c1ccccc1 here?
A: inactive

Q: Which Potency does the source give for O=Cc1ccc(F)c(Br)c1 here?
A: inactive

Q: With CCOC(=O)C(Br)c1ccccc1 (stereo not given) as the compound, how does the Potency read?
A: inactive

Q: Which Potency does the source give for CCCC1CCC(=O)O1 (stereo not given) here?
A: inactive

Q: For CN1CCN(c2c(F)cc3c(=O)c(C(=O)O)cn4c3c2SCC4)CC1, which Potency is on record?
A: inactive

Q: Which Potency does the source give for O=c1[nH]cnc2c1ncn2[C@@H]1O[C@H](CO)[C@@H](O)[C@H]1O here?
A: inactive

Q: Which Potency does the source give for CCOC(=O)[C@H](CCc1ccccc1)N[C@@H](C)C(=O)N1Cc2cc(OC)c(OC)cc2C[C@H]1C(=O)O here?
A: inactive

Q: With CC(C)C(=O)OC/C=C/c1ccccc1 as the compound, how does the Potency read?
A: inactive

Q: For COc1nc(C)nc(NC(=O)NS(=O)(=O)c2ccccc2OCCCl)n1, which Potency is on record?
A: inactive

Q: For FC(F)(F)c1ccccc1, which Potency is on record?
A: inactive

Q: For Cc1c(C(=O)NCCO)[n+](=O)c2ccccc2n1[O-], which Potency is on record?
A: inactive

Q: For CCCCc1ccc2nc(NC(=O)OC)[nH]c2c1, which Potency is on record?
A: 254 nM (active)

Q: For NC(=O)Cc1cccc(C(=O)c2ccccc2)c1N, which Potency is on record?
A: inactive

Q: Which Potency does the source give for Nc1cccc(S(=O)(=O)O)c1 here?
A: 97.2 nM (active)

Q: For COC(=O)c1ccc(OC)cc1, which Potency is on record?
A: inactive

Q: Which Potency does the source give for COc1cc(C)ccc1C(C)C here?
A: inactive

Q: With C=Cc1ccccc1 as the compound, how does the Potency read?
A: inactive

Q: With Cc1cc(S(=O)(=O)O)c(N)cc1Cl as the compound, how does the Potency read?
A: inactive

Q: With O=C(O)c1cccc(Cl)c1Cl as the compound, how does the Potency read?
A: inactive

From PubChem BioAssay (Tox21)
